Out of some 340,000 compounds screened, about 4,500 (1.3%) were called active. About 5% were inconclusive and are not listed. Calls come from the whole dose curve; as a rule, active = well fitted inhibition curve with a large enough effect; inconclusive = small, poorly fitted or top-dose-only effect, or another doubt; inactive = no such curve, though single readings can be large or run the other way. The list comes from a sample in which actives are over-represented; it also holds similar structures and randomly drawn compounds.
target: DNA polymerase beta (Homo sapiens) (UniProt P06746); experiment: qHTS Assay for Inhibitors of DNA Polymerase Beta; settings: Pol beta primer extension/strand displacement, fluorescence kinetic; series mostly up to 114 µM
Method in brief: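 Reaction started by 50 nM substrate onto compound-treated Pol beta (10 nM, 15 min preincubation, room temperature); plates read at 0 min and 10 min. Normalized concentration-effect data fitted by four-parameter Hill equation.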
Potency is the fitted concentration of half-maximal effect.

Potency, inactive:
Cc1c(Cl)cccc1NC(=O)C(=O)NCCc1csc2nc(-c3ccccc3F)nn12
CCCOc1ccc(-c2cccc(NS(=O)(=O)c3ccccc3)c2)nn1
CC1CCN(S(=O)(=O)c2ccc(NC(=O)C3CC(=O)N(c4ccccc4)C3)cc2)CC1 (stereo not drawn)
Cc1ccc(C(=O)N2CCc3cc(CNC(=O)c4ccc(Br)cc4)ccc32)cc1
CCOc1cc(-c2nnc(SCC(=O)NC3CCCC3)nc2-c2ccc(OC)c(OCC)c2)ccc1OC
CCOc1ccc2nc(N3CCCC(C(=O)Nc4cc(C)ccc4C)C3)sc2c1 (stereo not drawn)
O=C(Nc1ccc2nc(SCC(=O)N3CCCc4ccccc43)sc2c1)c1ccc(Cl)cc1
CCOc1cc(CNC(=O)c2sc3ncnc(N(C)C4CCCCC4)c3c2C)ccc1OC
Cc1ccccc1CNC(=O)c1cccc(NC(=O)c2nsc3ccccc23)c1
COc1ccccc1OCC(=O)Nc1nnc2n1CCS2
COc1ccc(NC(=O)COCc2cc(-c3ccco3)on2)cc1
O=C(Nc1ccc(OC(F)(F)F)cc1)C1CCCN(S(=O)(=O)c2ccc(Br)s2)C1 (stereo not drawn)
CCOC(=O)c1c(NC(=S)NC(=O)/C=C/c2cccs2)sc(C)c1C
O=C(NCc1ccc2c(c1)CCN2C(=O)c1ccccc1)Nc1cc(F)ccc1F
COc1ccc(CC(=O)Nc2nnc3n2CCS3)cc1OC
COc1ccc(C2(Nc3cccc(F)c3)C(=O)c3ccccc3C2=O)cc1
COc1ccc(C(=O)CCC(=O)Nc2ccc(Cl)cc2)cc1
CCCc1nc2sc3c(c2c(=O)n1NC(=O)CCCl)CCCC3
Cc1ccc(CN2CCc3nc(N4CCN(C)CC4)ncc3C2)cc1
Cc1cccc2nc(-c3ccc(Cl)s3)c(Nc3ccc4c(c3)OCCO4)n12
CCOc1ccc(-n2c(O)c(/C=N/Nc3nc(C)cc(C)n3)c3ccccc3c2=O)cc1
CC(=O)Nc1ccc(NC(=O)COc2ccc(-c3ccccc3)cc2)cc1
Cc1ccccc1-c1nc(CS(=O)(=O)CC(=O)Nc2cc(Cl)cc(Cl)c2)c(C)o1
COc1ccccc1-c1cc2nc(C)c(CCC(=O)O)c(C)n2n1
CCCCCn1c(=O)[nH]c2cc(C(=O)NCCN(C)CCCC)ccc2c1=O
CCSc1nnc(NC(=O)c2ccc(C)cc2)s1
O=[N+]([O-])c1ccc(N2CCSCC2)cc1O
Cc1ccc(C2c3[nH]c4ccccc4c3CCN2C(=O)c2cccc(C)c2)cc1 (stereo not drawn)
CC(=O)NC1C(Oc2ccc(C)cc2)OC2COC(c3ccco3)OC2C1O (stereo not drawn)
CCOc1cccc(CC(=O)N2CCc3c([nH]c4ccccc34)C2c2ccc(OC)cc2)c1OCC (stereo not drawn)
O=c1[nH]c(N2CCOCC2)nc2ccccc12
NNC(=O)C1CCCn2c1nc1sc3c(c1c2=O)CCCC3 (stereo not drawn)
CCOC(=O)c1sc2nc(CSCC(=O)OCc3ccc(C(=O)OC)o3)[nH]c(=O)c2c1C
Cc1ccc(Cn2c(CNC(=O)Cc3cccc(C)c3)nc3cccnc32)cc1
Cc1cc(NC(=O)c2cccc(Cl)c2)ccc1-c1cc2ccccc2oc1=O
O=C1CSC(=S)N1c1ccc(O)cc1
O=C(CN1CCSc2ccccc21)N1CCN(c2ccccc2)CC1
C=Cc1ccc(Cn2c(C(=O)O)c(CNC3CCCC3)c3ccc(C)cc32)cc1
CCc1ccc(NC(=O)c2cc(S(=O)(=O)NC3CCCCCC3)ccc2F)cc1
CCOC(=O)c1ccc(-c2ccc(/C=C(\C#N)C(=O)Nc3ccc(C)cc3)o2)cc1
O=C(CSc1nc2ccccc2o1)N/N=C/c1ccccc1C(=O)O
Cc1ccc(-c2cnc(C3CC3)o2)cc1S(=O)(=O)Nc1cccc(C)c1C
COc1cc(OC)cc(C(=O)Nc2cc3nn(-c4ccccc4)nc3cc2Cl)c1
Cc1ccccc1Nc1nnc(SCC(=O)c2cc3ccccc3o2)s1
CC(C)(C)C(=O)CSc1nc2ccccc2o1
CCOc1ccccc1NC(=O)CN1CCCN(Cc2cccc(Cl)c2)S1(=O)=O
CCOC(=O)C1CCN(c2csc3ccc(C)cc3c2=O)CC1
Cn1c(=O)c2c(-c3ccccc3Br)n(Cc3ccccc3)cc2n(C)c1=O
COc1ccc(NC(=O)NC(C)c2c(-n3cccc3)sc(C)c2C)cc1OC (stereo not drawn)
Cc1ccc(Nc2c(-c3ccc(C)cc3)nc3cnccn23)cc1
Cc1c(C(=O)Nc2cccc(Cl)c2)oc2ccc(S(=O)(=O)N3CCOCC3)cc12
CCc1cccc(OC2OC(CO)C(O)C(O)C2NC(C)=O)c1 (stereo not drawn)
Cc1c(C(=O)N2CCCC2)oc2c1-c1nn(CC(=O)NCc3ccc(OC(C)C)cc3)cc1CC2

Potency, active:
Oc1cccc(/C=N/Nc2ccc(Cl)nn2)c1O 39.8 µM
O=C(NCc1ccco1)c1cccn2c(=O)c3c4c(sc3nc12)CCCC4 50.1 µM
COc1ccccc1NC(=O)CN1C(=O)c2ccccc2Sc2ccc(C(=O)N3CCCC3)cc21 50.1 µM
Cc1ccc(SCC(=O)NC(=O)NCc2ccco2)c(C)c1 25.1 µM
O=C1CSC(=S)N1/N=C/c1ccc(O)c([N+](=O)[O-])c1 17.8 µM
Cc1cc(C(=O)N/N=C/c2ccc(O)c([N+](=O)[O-])c2)c(C)n1-c1ccc(F)cc1 20 µM
COc1ccc(S(=O)(=O)N(CCCN2CCCC2=O)Cc2cc3c(C)ccc(C)c3[nH]c2=O)cc1 89.1 µM
COC(=O)c1ccc(COc2ccc(/C=C/C(=O)c3ccc(OC)c(CSCC(=O)O)c3)cc2OC)cc1 31.6 µM
CC(Nc1ccc(-c2nc(-c3ccco3)no2)cc1[N+](=O)[O-])c1ccccc1 (stereo not drawn) 20 µM
N#Cc1c(-c2ccccc2)nc(SCc2cccc(C(F)(F)F)c2)[nH]c1=O 79.4 µM

From PubChem BioAssay AID485314 (National Center for Advancing Translational Sciences (NCATS), 2010)
